From PubChem BioAssay (NCI)
Compounds without any hit were thinned out: in the full panel of roughly 79,000, 15% have a hit. The source made the active and inactive calls. Rule as the data show it: active = growth inhibition above about 70%; inactive = the rest.

What was measured:
[1] = NCI Yeast Anticancer Drug Screen. Data for the mec2-1 strain (AID 157); conditions: S. cerevisiae mec2-1 strain, hits give high values
Outline: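 Test agents were screened against the mec2-1 yeast strain, with defined DNA repair or cell cycle alteration. Growth was scored as inhibition against vehicle-only controls.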

[2] = NCI Yeast Anticancer Drug Screen. Data for the sgs1 mgt1 strain (AID 161);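 also: 0% = growth of cultures given vehicle only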; conditions: S. cerevisiae sgs1 mgt1 strain, hits give high values
Outline: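 Test agents were incubated with a DNA-repair-mutant yeast strain. Growth was then read and compared against vehicle-treated controls.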

[3] = NCI Yeast Anticancer Drug Screen. Data for the CLN2oe strain (AID 163);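 also: 0% = growth of vehicle-only control cultures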; conditions: S. cerevisiae CLN2oe strain, hits give high values
Outline: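 Here, growth inhibition in a cell-cycle-altered yeast strain after compound exposure was quantified against vehicle control growth.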

[4] = NCI Yeast Anticancer Drug Screen. Data for the cln2 rad14 strain (AID 165);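 also: 0% = growth equal to vehicle treated cultures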; conditions: S. cerevisiae cln2 rad14 strain, hits give high values
Outline: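 Growth of compound-exposed yeast (cln2 rad14 genotype) measured and expressed as inhibition relative to vehicle.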

[5] = NCI Yeast Anticancer Drug Screen. Data for the bub3 strain (AID 167); conditions: S. cerevisiae bub3 mutant strain, hits give high values
Outline: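 Growth of a checkpoint-deficient yeast mutant is measured after compound exposure. Values represent inhibition relative to vehicle.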

[6] = NCI Yeast Anticancer Drug Screen. Data for the wt2 strain (AID 169);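 also: 0% = growth of vehicle-treated yeast cultures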; conditions: S. cerevisiae wt2 strain growth inhibition, hits give high values
Outline: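 Genetically defined yeast strains from a DNA-repair/cell-cycle panel were used. Compound-exposed yeast growth was measured, and the inhibition was calculated relative to vehicle treatment.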

[7] = NCI Yeast Anticancer Drug Screen. Data for the mlh1 strain (AID 171);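 also: 0% = growth of vehicle-treated control cultures of the same strain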; conditions: S. cerevisiae mlh1 strain growth inhibition, hits give high values
Outline: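 Here the genetically defined yeast mutant is grown with each compound, and the extent to which its growth falls below that of vehicle-exposed cells is reported.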

[8] = NCI Yeast Anticancer Drug Screen. Data for the sgs1 strain (AID 173);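 also: 0% = growth of vehicle-only control cultures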; conditions: S. cerevisiae sgs1 mutant, hits give high values
Outline: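 Relative growth inhibition, referenced to vehicle, was determined in a yeast strain with a defined alteration affecting DNA damage repair or cell cycle control after compound exposure.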

[9] = NCI Yeast Anticancer Drug Screen. Data for the mlh1 rad18 strain (AID 175); conditions: S. cerevisiae mlh1 rad18 strain growth inhibition, hits give high values
Outline: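 In this whole-cell yeast screen, a strain with altered DNA damage repair is challenged with compound, and its growth is measured against matched vehicle-treated controls.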

[10] = NCI Yeast Anticancer Drug Screen. Data for the rad18 strain (AID 177); conditions: S. cerevisiae rad18 mutant growth inhibition, hits give high values
Outline: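 Screen uses a yeast strain with a defined lesion in DNA damage repair; compound effect is read as loss of growth compared to untreated vehicle cultures.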

[11] = NCI Yeast Anticancer Drug Screen. Data for the wt1 strain (AID 149);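 also: 0% = growth of vehicle-treated wt1 cultures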; conditions: S. cerevisiae wt1 strain (SPY 50644) growth inhibition, hits give high values
Outline: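 Readout: yeast growth inhibition, normalised to vehicle controls, in the wt1 strain exposed to test compounds.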

[12] = NCI Yeast Anticancer Drug Screen. Data for the rad50EPP+ strain (AID 151);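 also: 0% = growth of vehicle-treated control cultures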; conditions: S. cerevisiae rad50 mutant strain, hits give high values
Outline: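 One strain with a rad50 alteration (rad50EPP+) was compound-treated, its growth then compared to that of vehicle controls.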

[13] = NCI Yeast Anticancer Drug Screen. Data for the mgt1 strain (AID 153); conditions: S. cerevisiae mgt1 mutant growth inhibition, hits give high values
Outline: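 After exposure of the mgt1 yeast mutant to compound, growth was measured and reported as inhibition compared with vehicle controls.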

[14] = NCI Yeast Anticancer Drug Screen. Data for the rad50 strain (AID 155);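 also: 0% = growth of vehicle-only cultures of the same strain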; conditions: S. cerevisiae rad50 strain growth inhibition, hits give high values
Outline: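 Compounds were tested on a yeast strain with an engineered DNA damage repair alteration; the reported value is growth inhibition normalised to vehicle treatment.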

[15] = NCI Yeast Anticancer Drug Screen. Data for the rad14 strain (AID 159);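 also: 0% = growth of vehicle-treated control cultures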; conditions: S. cerevisiae rad14 strain growth inhibition, hits give high values
Outline: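 Compound-treated yeast with a defined DNA-repair lesion; growth inhibition normalised to vehicle-treated cultures.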

[16] = at 5.0 µM (retest, dose inferred, filed as 0.5)
[17] = at 50.0 µM (retest, dose inferred, filed as 5.0)

Measured: growth inhibition

Cn1cc(NC(=O)c2cc(NC(=O)CN=C(N)N)cn2C)cc1C(=O)NCCC(=N)N
active: [1]; at 100.0 µM 99% | [2]; at 50.0 µM 84.6% | [3]; at 33.0 µM 96% | [3]; at 100.0 µM 97% | [5]; at 33.0 µM 93% | [5]; [17] 70% | [5]; at 50.0 µM 87.3% | [5]; at 100.0 µM 97% | [6]; at 33.0 µM 95% | [6]; at 100.0 µM 97% | [7]; at 33.0 µM 93% | [7]; at 100.0 µM 98% | [8]; at 33.0 µM 93% | [8]; at 100.0 µM 96% | [9]; [17] 94% | [9]; at 50.0 µM 85.5% | [10]; at 33.0 µM 95% | [10]; at 100.0 µM 97%
inactive: [2]; [16] 7% | [2]; [17] 11% | [3]; at 1.2 µM -1% | [3]; at 3.7 µM 0% | [3]; at 11.0 µM 16% | [4]; [16] -13% | [4]; [17] 28% | [4]; at 50.0 µM 68.5% | [5]; at 1.2 µM 11% | [5]; at 3.7 µM 18% | [5]; [16] 6% | [5]; at 11.0 µM 2% | [6]; at 1.2 µM 17% | [6]; at 3.7 µM 13% | [6]; at 11.0 µM 23% | [7]; at 1.2 µM -8% | [7]; at 3.7 µM -16% | [7]; at 11.0 µM -7% | [8]; at 1.2 µM 4% | [8]; at 3.7 µM 6% | [8]; at 11.0 µM 17% | [9]; [16] -18% | [10]; at 1.2 µM -4% | [10]; at 3.7 µM -18% | [10]; at 11.0 µM 14%

CC[PH+](CC)CC.CC[PH+](CC)CC.[Au]
inactive: [11]; at 1.2 µM 6% | [11]; at 3.7 µM 30% | [11]; at 11.0 µM 36% | [11]; at 33.0 µM 43% | [12]; at 1.2 µM 27% | [12]; at 3.7 µM 39% | [12]; at 11.0 µM 40% | [12]; at 33.0 µM 60% | [13]; at 1.2 µM 16% | [13]; at 3.7 µM 21% | [13]; at 11.0 µM 28% | [13]; at 33.0 µM 46% | [14]; at 1.2 µM 24% | [14]; at 3.7 µM 39% | [14]; [16] 22% | [14]; at 11.0 µM 50% | [1]; at 1.2 µM 14% | [1]; at 3.7 µM 24% | [1]; [16] 52% | [1]; at 11.0 µM 55% | [15]; at 1.2 µM 15% | [15]; at 3.7 µM 30% | [15]; at 11.0 µM 34% | [2]; [16] -11% | [3]; at 1.2 µM 2% | [3]; at 3.7 µM 20% | [3]; at 11.0 µM 23% | [3]; at 33.0 µM 54% | [5]; at 1.2 µM 8% | [5]; at 3.7 µM 16% | [5]; [16] -25% | [5]; at 11.0 µM 21% | [6]; at 1.2 µM -13% | [6]; at 3.7 µM -9% | [6]; at 11.0 µM 21% | [7]; at 1.2 µM 30% | [7]; at 3.7 µM 49% | [7]; at 11.0 µM 41% | [7]; at 33.0 µM 54% | [8]; at 1.2 µM 28% | [8]; at 3.7 µM 39% | [8]; at 11.0 µM 41% | [9]; [16] 34% | [10]; at 1.2 µM 12% | [10]; at 3.7 µM 16% | [10]; at 11.0 µM 32%
active: [11]; at 100.0 µM 98% | [12]; at 100.0 µM 97% | [13]; at 100.0 µM 98% | [14]; at 33.0 µM 92% | [14]; [17] 95% | [14]; at 50.0 µM 89.2% | [14]; at 100.0 µM 99% | [1]; at 33.0 µM 90% | [1]; [17] 99% | [1]; at 50.0 µM 94.2% | [1]; at 100.0 µM 98% | [15]; at 33.0 µM 86% | [15]; at 100.0 µM 99% | [2]; [17] 94% | [2]; at 50.0 µM 89.4% | [3]; at 100.0 µM 97% | [5]; at 33.0 µM 79% | [5]; [17] 97% | [5]; at 50.0 µM 89.3% | [5]; at 100.0 µM 98% | [6]; at 33.0 µM 98% | [6]; at 100.0 µM 99% | [7]; at 100.0 µM 99% | [8]; at 33.0 µM 90% | [8]; at 100.0 µM 99% | [9]; [17] 98% | [9]; at 50.0 µM 89% | [10]; at 33.0 µM 92% | [10]; at 100.0 µM 98%

CN(C)CCC(C(=O)C(Br)Br)(c1ccccc1)c1ccccc1
active: [11]; at 33.0 µM 98% | [11]; at 100.0 µM 99% | [12]; at 100.0 µM 72% | [13]; at 11.0 µM 96% | [13]; at 33.0 µM 99% | [13]; at 100.0 µM 99% | [14]; at 11.0 µM 82% | [14]; at 33.0 µM 99% | [14]; [17] 99% | [14]; at 50.0 µM 98.8% | [14]; at 100.0 µM 99% | [1]; at 11.0 µM 96% | [1]; at 33.0 µM 99% | [1]; at 50.0 µM 99.3% | [1]; at 100.0 µM 100% | [15]; at 11.0 µM 95% | [15]; at 33.0 µM 99% | [15]; at 100.0 µM 99% | [2]; [17] 99% | [2]; at 50.0 µM 97.3% | [3]; at 11.0 µM 74% | [3]; at 33.0 µM 99% | [3]; at 100.0 µM 98% | [4]; [17] 99% | [4]; at 50.0 µM 99.1% | [5]; at 11.0 µM 94% | [5]; at 33.0 µM 99% | [5]; [17] 98% | [5]; at 50.0 µM 99.5% | [5]; at 100.0 µM 99% | [6]; at 11.0 µM 73% | [6]; at 33.0 µM 99% | [6]; at 100.0 µM 99% | [7]; at 33.0 µM 99% | [7]; at 100.0 µM 100% | [8]; at 11.0 µM 94% | [8]; at 33.0 µM 99% | [8]; at 100.0 µM 99% | [9]; [17] 99% | [9]; at 50.0 µM 99% | [10]; at 11.0 µM 88% | [10]; at 33.0 µM 99% | [10]; at 100.0 µM 99%
inactive: [11]; at 1.2 µM -2% | [11]; at 3.7 µM -1% | [11]; at 11.0 µM 26% | [12]; at 1.2 µM -2% | [12]; at 3.7 µM -5% | [12]; at 11.0 µM -1% | [12]; at 33.0 µM 21% | [13]; at 1.2 µM -1% | [13]; at 3.7 µM 0% | [14]; at 1.2 µM 0% | [14]; at 3.7 µM 12% | [14]; [16] 16% | [1]; at 1.2 µM 3% | [1]; at 3.7 µM 2% | [1]; [16] 16% | [1]; [17] 38% | [15]; at 1.2 µM 7% | [15]; at 3.7 µM 30% | [2]; [16] 40% | [3]; at 1.2 µM 0% | [3]; at 3.7 µM 12% | [4]; [16] 19% | [5]; at 1.2 µM -6% | [5]; at 3.7 µM 0% | [5]; [16] -69% | [6]; at 1.2 µM 0% | [6]; at 3.7 µM 2% | [7]; at 1.2 µM 2% | [7]; at 3.7 µM 1% | [7]; at 11.0 µM 61% | [8]; at 1.2 µM -1% | [8]; at 3.7 µM 17% | [9]; [16] 33% | [10]; at 1.2 µM 2% | [10]; at 3.7 µM 11%
